Compounds without any hit were thinned out: in the full panel of roughly 83,000, 20% have a hit.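 Percent growth is the endpoint: 0 to 100 indicates growth inhibition (40 means 60% inhibition), 0 means no net growth, and negative values indicate cell death.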 A number with no mark means an inactive call. The source made the active and inactive calls. How the source made its calls: active means growth percent below 10; inactive means the rest.
Legend:
Assay in all cases: NCI-60 one-dose screen, 48 h (100 = growth as untreated, 0 = no growth, -100 = all killed)
[1] = test system: DU-145 prostate; details: 10 µM
[2] = test system: K-562 leukemia; details: 10 µM
[3] = test system: MALME-3M melanoma; details: 10 µM
[4] = test system: MDA-MB-231 breast; details: 10 µM
[5] = test system: RXF 393 renal; details: 10 µM
[6] = test system: SF-268 CNS; details: 10 µM
[7] = test system: SF-539 CNS; details: 10 µM
[8] = test system: UACC-257 melanoma; details: 10 µM
[9] = test system: HCT-15 colon; details: 10 µM
[10] = test system: HT29 colon; details: 10 µM
[11] = test system: SNB-75 CNS; details: 10 µM
[12] = test system: SNB-19 CNS; details: 10 µM
[13] = test system: U251 CNS; details: 10 µM
[14] = test system: PC-3 prostate; details: 10 µM
[15] = test system: SK-MEL-5 melanoma; details: 10 µM
[16] = test system: UACC-62 melanoma; details: 10 µM unless noted
[17] = test system: LOX IMVI melanoma; details: 10 µM
[18] = test system: SK-MEL-28 melanoma; details: 10 µM
[19] = test system: SF-295 CNS; details: 10 µM
[20] = test system: M14 melanoma; details: 10 µM

| Compound | growth [1] | growth [2] | growth [3] | growth [4] | growth [5] | growth [6] | growth [7] | growth [8] | growth [9] | growth [10] | growth [11] | growth [12] | growth [13] | growth [14] | growth [15] | growth [16] | growth [17] | growth [18] | growth [19] | growth [20] |
| --- | --- | --- | --- | --- | --- | --- | --- | --- | --- | --- | --- | --- | --- | --- | --- | --- | --- | --- | --- | --- |
| c1ccc(Sc2ccccc2)cc1 | 105% | 112% | 94.4% | 109% | 114% | 97% | 103% | 88.3% | 99.4% | 102% | 99.7% | 98.2% | 94.5% | 95.9% | 104% | 101% | 104% | 107% | – | – |
| CC(=O)Nc1cccc(NC(C)=O)n1 | 110% | 96.6% | 91.5% | 107% | – | 100% | 103% | 102% | 103% | 110% | 106% | – | 102% | – | 105% | 97.5% | 103% | 108% | 108% | 103% |
| Cc1ccc(S(=O)(=O)O)c(C)c1 | 108% | 98.8% | 88.4% | 116% | 117% | 114% | 101% | 108% | 104% | 103% | 82.8% | 109% | 97.1% | 99.1% | 105% | 120% | 95.3% | 106% | – | 101% |
| NC(CSC(c1ccccc1)(c1ccccc1)c1ccccc1)C(=O)O (stereo unspecified) | 29.9% | 14.5% | 51.1% | 4.8% (active) | 3.38% (active) | 43.3% | 10.3% | 52.3% | 34.3% | 14% | 64.9% | 49.8% | 14.1% | 19.7% | 26.3% | 48% | 38.2% | 57.9% | – | 13.6% |
| CC(CC(=O)c1ccccc1)c1ccccc1 (stereo unspecified) | 112% | 102% | 93% | 119% | – | 110% | 105% | 94.1% | 108% | 95.7% | 104% | 109% | – | 99.5% | – | 107% | – | 101% | 95.8% | 119% |
| COc1cc(CN)ccc1O | 91.2% | 71.7% | 79.3% | 86.9% | 95% | 100% | 94.9% | 94.1% | 111% | 91.8% | 88.8% | 94.9% | 96% | 100% | 102% | 90.1% | 89.8% | 117% | – | 101% |
| O=P(O)(O)OCC(O)CO (stereo unspecified) | 107% | 113% | 110% | 111% | 107% | 108% | 105% | 102% | 104% | 101% | 84% | 104% | 94% | 96.7% | 102% | 108% | 97.9% | 98.2% | – | 101% |
| O=[N+]([O-])c1ccc(N=Nc2ccc(O)c3ccccc23)cc1 | 66.9% | 22.1% | 57.8% | 36.8% | 60.1% | 45.9% | 75.4% | 17% | 41.2% | 79.1% | 68.8% | 39.8% | – | 14.9% | 28.7% | – | 18.4% | 69% | – | – |
| CCCC[P+](c1ccccc1)(c1ccccc1)c1ccccc1 | 62.5% | 24.4% | 41% | 84.3% | 102% | 67.2% | 64.5% | 17% | 99.5% | 40.9% | 53.5% | 55.3% | 30.1% | 26.8% | 16.1% | 44.3% | 41% | 69.1% | – | 54.9% |
| COC(=O)/C=C1\Sc2cc(F)ccc2NC1=O | 126% | 91.2% | 102% | 107% | – | 110% | 104% | 91% | 106% | 97.8% | 86.6% | 95% | 93.2% | 92.2% | 104% | 88.8% | 93.4% | 129% | 118% | 93.3% |
| O=C1OC[C@H]2[C@H](c3ccc(O)c(O)c3)c3cc(O)c(O)cc3C[C@H]12 | 108% | 180% | 140% | 129% | – | 116% | 122% | 147% | 116% | 115% | 116% | 120% | 116% | 46.7% | 102% | 111% | 113% | 117% | 124% | 120% |
| Cc1ccncc1C(N)=O | 106% | 101% | 106% | 116% | – | 98.2% | 95.7% | 110% | 96.6% | 105% | 80.9% | – | 98.3% | – | 100% | 95.8% | 93.2% | 114% | 120% | 103% |
| C#CC(C)(O)c1ccc(Cl)cc1 (stereo unspecified) | 112% | 91.3% | 125% | 102% | – | 103% | 96.3% | 101% | 98.4% | 102% | 98.8% | 106% | 97.8% | 96.6% | – | -18.6% (active) | 94.5% | 110% | 90.8% | 98.8% |
| CC(=O)c1ccc(N=C(C#N)C2=C(O)c3ccccc3C2=O)cc1 | 113% | 85.5% | 114% | 106% | – | 101% | 107% | 94.2% | 113% | 98.7% | 78.8% | 101% | – | 100% | – | 109% | – | 113% | 102% | 105% |
| CC(=O)c1ccc2c(ccc3ccccc32)c1 | 111% | 90.5% | 110% | 105% | – | 104% | 97.5% | 108% | 68.4% | 95.6% | 105% | 99.4% | 92.1% | 104% | – | 96.5% | 107% | 108% | 99.3% | 89.1% |
| COc1cccc(O)c1O | 27% | 78.4% | 67% | 85.5% | 72.7% | – | 20.6% | 72.3% | 38.4% | 104% | 56.3% | 65.1% | 65.1% | 79.5% | 55.9% | 45.5% | 53.7% | 74.1% | 104% | 44.6% |
| CC(C)CCCC(=O)O | 111% | 135% | 98.5% | 123% | 93% | 106% | 98.5% | 117% | – | 104% | 95.4% | 101% | 103% | 94.8% | 97.2% | 107% | 105% | 99% | – | 119% |

Reference: PubChem BioAssay (NCI)
